Measured values taken from PubChem BioAssay (NCATS).

target: Glucocorticoid receptor (Homo sapiens) (UniProt P04150); assay: GR-GFP Redistribution (AID 450); conditions: U2OS GR-GFP nuclear translocation, laser cytometry, 2 h
Potency means the concentration at half of the fitted maximal effect.

Glucocorticoid receptor (Homo sapiens), sequence (P04150 whole entry, looked up, the tested form may be a part): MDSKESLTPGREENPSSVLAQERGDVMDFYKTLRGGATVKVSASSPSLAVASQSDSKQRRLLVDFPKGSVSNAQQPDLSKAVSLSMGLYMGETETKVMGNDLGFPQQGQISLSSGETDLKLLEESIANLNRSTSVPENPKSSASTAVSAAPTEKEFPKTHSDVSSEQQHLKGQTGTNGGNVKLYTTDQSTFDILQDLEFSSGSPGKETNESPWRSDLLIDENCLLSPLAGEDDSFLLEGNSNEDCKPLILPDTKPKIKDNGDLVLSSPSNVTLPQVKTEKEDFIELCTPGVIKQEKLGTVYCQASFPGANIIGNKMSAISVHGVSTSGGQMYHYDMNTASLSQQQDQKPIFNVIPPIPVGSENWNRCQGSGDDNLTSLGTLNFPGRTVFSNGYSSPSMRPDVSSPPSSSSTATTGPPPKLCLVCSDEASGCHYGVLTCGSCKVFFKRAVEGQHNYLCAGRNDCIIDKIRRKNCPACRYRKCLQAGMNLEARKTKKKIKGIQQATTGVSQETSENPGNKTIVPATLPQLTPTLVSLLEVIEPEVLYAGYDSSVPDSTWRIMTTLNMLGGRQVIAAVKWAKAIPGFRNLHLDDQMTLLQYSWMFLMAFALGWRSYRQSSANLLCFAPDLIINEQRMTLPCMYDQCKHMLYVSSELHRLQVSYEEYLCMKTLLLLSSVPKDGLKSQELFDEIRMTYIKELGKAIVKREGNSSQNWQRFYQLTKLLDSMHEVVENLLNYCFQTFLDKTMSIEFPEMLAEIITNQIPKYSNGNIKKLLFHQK

Potency, inactive:
N#C[C@H](c1ccccc1)N1CCCN([C@@H](C#N)c2ccccc2)C1c1ccccc1O (stereo not given in full) > 46 µM
O=C1CNCCCN2CCN(CCCNCC(=O)Nc3ccc(cc3)S(=O)(=O)c3ccc(cc3)NC(=O)CNCCCN3CCN(CCCNCC(=O)Nc4ccc(cc4)S(=O)(=O)c4ccc(cc4)N1)CC3)CC2 > 46 µM
Cn1c(=S)c2[nH]c(SCc3cccnc3)nc2n(C)c1=O > 46 µM
Nc1ncnc2nc[nH]c12.Nc1ncnc2nc[nH]c12.[Cl][Pt]([Cl])([Cl])[Cl] > 46 µM
CSC1(SC2=NCCN2)SC2(NCCN2)S1 > 46 µM
N=C(N)S[C@H]1c2ccccc2-c2cc([N+](=O)[O-])ccc21 > 46 µM
c1nc(NCCc2cnc[nH]2)c2[nH]cnc2n1 > 46 µM
COc1ccc2c(c1)Cc1cc(N=[N+]([O-])c3ccc4c(c3)Cc3cc(OC)ccc3-4)ccc1-2 > 46 µM
C(=N/Nc1nnc2c(n1)[nH]c1ccccc12)/c1cccnc1 > 46 µM
O=C(CC(=O)c1ccncc1)c1ccccc1 > 46 µM
O=S(=O)(O)c1cc(O)c2c(N=Cc3ccccc3O)cc(S(=O)(=O)O)cc2c1 > 46 µM
CC(C)(C)C(=O)[C@H]([C@@H](c1ccccc1)N1CCOCC1)N1CCOCC1 > 46 µM
BrC(c1cccc2ccccc12)c1cccc2ccccc12 > 46 µM
C/C(=N/Nc1ccc2ccccc2n1)c1ccccc1O > 46 µM
O[C@@H](C1=C/C(=C\c2ccncc2)c2ccccc21)c1ccncc1 > 46 µM
Nc1cccc(OCc2nc(N)nc(N)c2-c2ccc(Cl)cc2)c1 > 46 µM
CN(C)c1ccc(/C=N\NC(=O)c2cnc3ccccc3c2)cc1 > 46 µM
Cc1ccc(S(=O)(=O)Nc2cc(=O)[nH]c3c2CCC3)cc1 > 46 µM
Cc1ccc2c(c1)N[C@H](c1ccc(C(=O)O)cc1)c1cccn1-2 > 46 µM
COc1cc(Cl)c(CC(=O)c2c[nH]c3ccccc23)cc1OC > 46 µM
Cn1c(=O)c2[nH]c(SCc3ccccn3)nc2n(C)c1=S > 46 µM
Nc1nc(SCc2ccccc2[N+](=O)[O-])c2[nH]cnc2n1 > 46 µM
COCCn1c(=O)c(-c2ccccc2)nc2cnc(Oc3ccccc3)nc21 > 9.22 µM
Cn1ncc2c(NCCc3ccccc3)nc(Cl)nc21 > 46 µM
COc1ccc(Oc2ncc3nc(C)c(=O)n(-c4ccc(OC)cc4)c3n2)cc1 > 9.22 µM
CN[C@@H](c1ccncc1)[C@@H](NC)c1ccncc1 > 46 µM
CCCCSCc1nc2nc(Cl)c(Cl)nc2[nH]1 > 46 µM
CC(C)N1CCN(c2ccncc2S(=O)(=O)N2CCCCC2)CC1 > 46 µM
Nc1nc(SCCc2ccccc2)c2[nH]cnc2n1 > 46 µM
CN(C)C[C@H]1CCC[C@@H](CN(C)C)C1=O > 46 µM
O=C1C2=C(Nc3cc([N+](=O)[O-])ccc3N2)O[C@@H]1c1c[nH]c2ccc(COc3ccccc3)cc12 > 46 µM
O=S(=O)(c1cnccc1N1CCN(CCO)CC1)N1CCCC1 > 46 µM
C[C@](O)(c1ccccc1)c1nccc2ccccc12 > 46 µM
O=c1oc2cc(N=Cc3ccc4c(c3)OCO4)ccc2c2ccccc12 > 46 µM
C=C[C@]1(C)C[C@H](OC(=O)CO)[C@]2(C)C3C(=O)CC[C@]3(CC[C@H]2C)[C@H](C)[C@H]1O (stereo not given in full) > 46 µM
O=C(O)c1ccc(SSc2ccc(C(=O)O)cn2)nc1 > 46 µM
O=C(CSc1nc2ccc([N+](=O)[O-])cc2s1)c1ccc2ccccc2c1 > 46 µM
COc1ccc2c(Cl)cc(NC(=S)Nc3ccccc3)nc2c1 > 46 µM
Nc1[nH]c(=S)[nH]c(=O)c1N=Nc1c(Br)cc(S(N)(=O)=O)cc1Br > 46 µM
Cn1c(=O)c2[nH]c(CCCCc3nc4c([nH]3)c(=O)n(C)c(=S)n4C)nc2n(C)c1=S > 46 µM

target: Glucocorticoid receptor (Homo sapiens) (UniProt P04150); assay: GR-EFC Redistribution (AID 451; calls by dose curve); conditions: CHO-K1 GR-EFC translocation, beta-gal luminescence, 2 h
How it was run: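 CHO-K1 cells expressing nuclear EA and GR-ED fragments of b-gal; compounds titrated up to 46 uM final, 2 h at 37 C. GR nuclear translocation read as complemented b-gal luminescence after 1 h RT detection.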

Potency, inactive:
N#C[C@H](c1ccccc1)N1CCCN([C@@H](C#N)c2ccccc2)C1c1ccccc1O (stereo not given in full) > 9.22 µM
O=C1CNCCCN2CCN(CCCNCC(=O)Nc3ccc(cc3)S(=O)(=O)c3ccc(cc3)NC(=O)CNCCCN3CCN(CCCNCC(=O)Nc4ccc(cc4)S(=O)(=O)c4ccc(cc4)N1)CC3)CC2 > 9.22 µM
Cn1c(=S)c2[nH]c(SCc3cccnc3)nc2n(C)c1=O > 9.22 µM
Nc1ncnc2nc[nH]c12.Nc1ncnc2nc[nH]c12.[Cl][Pt]([Cl])([Cl])[Cl] > 9.22 µM
CSC1(SC2=NCCN2)SC2(NCCN2)S1 > 9.22 µM
N=C(N)S[C@H]1c2ccccc2-c2cc([N+](=O)[O-])ccc21 > 9.22 µM
c1nc(NCCc2cnc[nH]2)c2[nH]cnc2n1 > 9.22 µM
COc1ccc2c(c1)Cc1cc(N=[N+]([O-])c3ccc4c(c3)Cc3cc(OC)ccc3-4)ccc1-2 > 9.22 µM
C(=N/Nc1nnc2c(n1)[nH]c1ccccc12)/c1cccnc1 > 9.22 µM
O=C(CC(=O)c1ccncc1)c1ccccc1 > 9.22 µM
O=S(=O)(O)c1cc(O)c2c(N=Cc3ccccc3O)cc(S(=O)(=O)O)cc2c1 > 9.22 µM
CC(C)(C)C(=O)[C@H]([C@@H](c1ccccc1)N1CCOCC1)N1CCOCC1 > 9.22 µM
BrC(c1cccc2ccccc12)c1cccc2ccccc12 > 9.22 µM
C/C(=N/Nc1ccc2ccccc2n1)c1ccccc1O > 9.22 µM
O[C@@H](C1=C/C(=C\c2ccncc2)c2ccccc21)c1ccncc1 > 9.22 µM
Nc1cccc(OCc2nc(N)nc(N)c2-c2ccc(Cl)cc2)c1 > 9.22 µM
CN(C)c1ccc(/C=N\NC(=O)c2cnc3ccccc3c2)cc1 > 9.22 µM
Cc1ccc(S(=O)(=O)Nc2cc(=O)[nH]c3c2CCC3)cc1 > 9.22 µM
Cc1ccc2c(c1)N[C@H](c1ccc(C(=O)O)cc1)c1cccn1-2 > 9.22 µM
COc1cc(Cl)c(CC(=O)c2c[nH]c3ccccc23)cc1OC > 9.22 µM
Cn1c(=O)c2[nH]c(SCc3ccccn3)nc2n(C)c1=S > 9.22 µM
Nc1nc(SCc2ccccc2[N+](=O)[O-])c2[nH]cnc2n1 > 9.22 µM
COCCn1c(=O)c(-c2ccccc2)nc2cnc(Oc3ccccc3)nc21 > 46 µM
Cn1ncc2c(NCCc3ccccc3)nc(Cl)nc21 > 9.22 µM
COc1ccc(Oc2ncc3nc(C)c(=O)n(-c4ccc(OC)cc4)c3n2)cc1 > 46 µM
CN[C@@H](c1ccncc1)[C@@H](NC)c1ccncc1 > 9.22 µM
CCCCSCc1nc2nc(Cl)c(Cl)nc2[nH]1 > 9.22 µM
CC(C)N1CCN(c2ccncc2S(=O)(=O)N2CCCCC2)CC1 > 9.22 µM
Nc1nc(SCCc2ccccc2)c2[nH]cnc2n1 > 9.22 µM
CN(C)C[C@H]1CCC[C@@H](CN(C)C)C1=O > 9.22 µM
O=C1C2=C(Nc3cc([N+](=O)[O-])ccc3N2)O[C@@H]1c1c[nH]c2ccc(COc3ccccc3)cc12 > 9.22 µM
O=S(=O)(c1cnccc1N1CCN(CCO)CC1)N1CCCC1 > 9.22 µM
C[C@](O)(c1ccccc1)c1nccc2ccccc12 > 9.22 µM
O=c1oc2cc(N=Cc3ccc4c(c3)OCO4)ccc2c2ccccc12 > 9.22 µM
C=C[C@]1(C)C[C@H](OC(=O)CO)[C@]2(C)C3C(=O)CC[C@]3(CC[C@H]2C)[C@H](C)[C@H]1O (stereo not given in full) > 9.22 µM
O=C(O)c1ccc(SSc2ccc(C(=O)O)cn2)nc1 > 9.22 µM
O=C(CSc1nc2ccc([N+](=O)[O-])cc2s1)c1ccc2ccccc2c1 > 9.22 µM
COc1ccc2c(Cl)cc(NC(=S)Nc3ccccc3)nc2c1 > 9.22 µM
Nc1[nH]c(=S)[nH]c(=O)c1N=Nc1c(Br)cc(S(N)(=O)=O)cc1Br > 9.22 µM
Cn1c(=O)c2[nH]c(CCCCc3nc4c([nH]3)c(=O)n(C)c(=S)n4C)nc2n(C)c1=S > 9.22 µM
